These results are taken from PubChem BioAssay.

The source made the active and inactive calls.

The test system of experiment [1] is PRMT1 (protein arginine N-methyltransferase 1). In words: small molecules binding arginine methyltransferase PRMT1 – biochemical, small-molecule microarray, 635 nm fluorescence, primary screen (AID 1088).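 Note: binding of Prmt1 protein to compounds spotted on small-molecule microarray slides.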 As to conditions: higher = more signal.
The nature of experiment [2]: growth effects on S. cerevisiae YJM789 – YJM789 clinical isolate, OD600, 24 h, basal, primary screen (AID 1089).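 Note: growth of clinical yeast isolate S. cerevisiae YJM 789 seeded 1000 cells per well; test concentration not given here.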 As to conditions: higher = more signal, called active from +8 up or from −8 down.
Experiment [3] can be described thus: S. pombe growth modifiers, basal conditions – strain 972, OD600, 24 h, no modulator, primary screen (AID 1090).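 Note: basal condition with compound alone and no growth modifier present; test concentration not given here.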 As to conditions: S. pombe 972 growth, higher = more signal, called active from +8 up or from −8 down.
Experiment [4] in a line: budding yeast growth modifiers under rapamycin – strain BY4716, OD600, 96 h, primary screen (AID 1091). Note: test concentration not given here. As to conditions: S. cerevisiae BY4716 + rapamycin, higher = more signal, called active from +8 up or from −8 down.
In experiment [5] the target is Torsin-1A-interacting protein 2 (Homo sapiens) (UniProt Q8NFQ8). Put plainly: small molecules binding lysate-expressed LULL1 – cell lysate, human LULL1 lysate, 635/667 nm fluorescence, primary screen (AID 1092).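 Note: probe is lysate of COS7 cells overexpressing human LULL1; score merges per-feature 667 nm fluorescence with signal-to-noise.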 As to conditions: small-molecule microarray, hLULL1 lysate binding, 635 nm fluorescence; higher = more signal.
Experiment [6] can be described thus: optical density change of DRC41 E. coli – strain DRC41, OD650, 24 h, E. coli filamentation project, primary screen (AID 1093).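 Note: MC1000 strain lacking acrAB efflux and sulA so SOS filamentation is blocked; test concentration not given here.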 The following applies: E. coli DRC41 growth, higher = more signal, called active from +8 up or from −8 down.
Experiment [7] in a line: probe aLefty2 binding to arrayed compounds – biochemical, biotinylated probe, 635/667 nm fluorescence, primary screen (AID 1094).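 Note: score merges spot fluorescence near 667 nm with spot signal-to-noise ratio.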 As to conditions: small-molecule microarray, higher = more signal.
Experiment [8] deals with Noggin (protein binding on small-molecule microarray). In words: small molecules binding Noggin protein – biochemical, 635/667 nm fluorescence, primary screen (AID 1095).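 Note: score merges 667 nm feature fluorescence with signal to noise over triplicate slides.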 The following applies: 635 nm fluorescence, higher = more signal.
The target in experiment [9] is Neurogenic locus notch homolog protein 3 (Homo sapiens) (UniProt Q9UM47). In words: small molecules binding NOTCH3 protein – biochemical, 635/667 nm fluorescence, primary screen (AID 1096). The following applies: small-molecule microarray, 635 nm fluorescence, higher = more signal.
Experiment [10] can be described thus: probe aEGFR binding to arrayed compounds – biochemical, biotinylated probe, 635/667 nm fluorescence, primary screen (AID 1097).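 Note: probe is a biotinylated anti-EGFR antibody binding compounds printed on slides; score combines fluorescence near 667 nm and signal to noise of each spot.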 As to conditions: small-molecule microarray, higher = more signal.
In experiment [11] the test system is Plasmodium falciparum Sir2 (PF13_0152, Sir2A). In words: Plasmodium falciparum Sir2A binding compounds – biochemical, small-molecule microarray, 635 nm fluorescence, primary screen (AID 1098).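 Note: score merges spot fluorescence intensity with its signal-to-noise ratio.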 As to conditions: fluorescence 635 nm, higher = more signal.
Experiment [12] is described as follows: probe aDKK1 binding to arrayed compounds – biochemical, biotinylated probe, 635/667 nm fluorescence, primary screen (AID 1099).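 Note: score merges 667nm spot fluorescence with signal to noise across triplicate slides; reference of the scale not given here.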 As to conditions: small-molecule microarray, higher = more signal.
A short description of experiment [13]: probe aCHRDL2 binding to arrayed compounds – biochemical, biotinylated probe, 635/667 nm fluorescence, primary screen (AID 1100). As to conditions: small-molecule microarray, higher = more signal.
Experiment [14] can be described thus: change in splice reporter luminescence, either direction, cell-based, HEK293, spliceosome inhibition project, primary screen (AID 1101).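 Note: HEK293 cells carrying a splicing-competent luciferase reporter gene; test concentration not given here.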 As to conditions: HEK293 splicing luciferase reporter, 24 h, higher = more signal, called active from +8 up or from −8 down.
Experiment [15] has as its target Fibroblast growth factor 10 (Homo sapiens) (UniProt O15520). Put plainly: compounds binding fibroblast growth factor 10 – biochemical, small-molecule microarray, 635 nm fluorescence, primary screen (AID 1102). The following applies: FGF10 binding, fluorescence 635 nm, higher = more signal.
Experiment [16] has as its system glycogen synthase kinase-3 (GSK3A per assay name; protocol says GSK3B). Put plainly: compounds binding glycogen synthase kinase-3 – biochemical, small-molecule microarray, 635 nm fluorescence, GSK3A, primary screen (AID 1103). Note: the record names both GSK3A and GSK3B. The following applies: fluorescence 635 nm, higher = more signal.
In experiment [17] the target is Epidermal growth factor receptor (Homo sapiens) (UniProt P00533). In words: compounds binding epidermal growth factor receptor – biochemical, small-molecule microarray, 635 nm fluorescence, primary screen (AID 1104).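 Note: score merges 667 nm emission intensity with spot signal to noise over triplicate slides.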 The following applies: EGFR binding, higher = more signal.
Experiment [18] addresses Follistatin-related protein 3 (Homo sapiens) (UniProt O95633). In words: compounds binding follistatin-related protein 3 – biochemical, small-molecule microarray, 635 nm fluorescence, primary screen (AID 1105).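 Note: score merges emission near 667 nm and signal to noise per printed spot across three slides.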 The following applies: FSTL3 binding, higher = more signal.
For experiment [19], the target named is Dickkopf-related protein 1 (Homo sapiens) (UniProt O94907). In words: small molecules binding DKK1 protein – biochemical, small-molecule microarray, 635 nm fluorescence scan, primary screen (AID 1106).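 Note: score merges emission near 667 nm with signal to noise over three replicate slides.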 As to conditions: higher = more signal.
Experiment [20] relates to Inhibin beta A chain (activin A). Put plainly: small molecules binding activin A – biochemical, small-molecule microarray, 635 nm fluorescence scan, primary screen (AID 1107).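 Note: mouse activin A protein probed at 4.33 µg/mL on printed slides; score merges bound-protein fluorescence near 667 nm with spot signal-to-noise.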 The following applies: INHBA, higher = more signal.

Sequence of Epidermal growth factor receptor (Homo sapiens) (P00533 whole entry, looked up): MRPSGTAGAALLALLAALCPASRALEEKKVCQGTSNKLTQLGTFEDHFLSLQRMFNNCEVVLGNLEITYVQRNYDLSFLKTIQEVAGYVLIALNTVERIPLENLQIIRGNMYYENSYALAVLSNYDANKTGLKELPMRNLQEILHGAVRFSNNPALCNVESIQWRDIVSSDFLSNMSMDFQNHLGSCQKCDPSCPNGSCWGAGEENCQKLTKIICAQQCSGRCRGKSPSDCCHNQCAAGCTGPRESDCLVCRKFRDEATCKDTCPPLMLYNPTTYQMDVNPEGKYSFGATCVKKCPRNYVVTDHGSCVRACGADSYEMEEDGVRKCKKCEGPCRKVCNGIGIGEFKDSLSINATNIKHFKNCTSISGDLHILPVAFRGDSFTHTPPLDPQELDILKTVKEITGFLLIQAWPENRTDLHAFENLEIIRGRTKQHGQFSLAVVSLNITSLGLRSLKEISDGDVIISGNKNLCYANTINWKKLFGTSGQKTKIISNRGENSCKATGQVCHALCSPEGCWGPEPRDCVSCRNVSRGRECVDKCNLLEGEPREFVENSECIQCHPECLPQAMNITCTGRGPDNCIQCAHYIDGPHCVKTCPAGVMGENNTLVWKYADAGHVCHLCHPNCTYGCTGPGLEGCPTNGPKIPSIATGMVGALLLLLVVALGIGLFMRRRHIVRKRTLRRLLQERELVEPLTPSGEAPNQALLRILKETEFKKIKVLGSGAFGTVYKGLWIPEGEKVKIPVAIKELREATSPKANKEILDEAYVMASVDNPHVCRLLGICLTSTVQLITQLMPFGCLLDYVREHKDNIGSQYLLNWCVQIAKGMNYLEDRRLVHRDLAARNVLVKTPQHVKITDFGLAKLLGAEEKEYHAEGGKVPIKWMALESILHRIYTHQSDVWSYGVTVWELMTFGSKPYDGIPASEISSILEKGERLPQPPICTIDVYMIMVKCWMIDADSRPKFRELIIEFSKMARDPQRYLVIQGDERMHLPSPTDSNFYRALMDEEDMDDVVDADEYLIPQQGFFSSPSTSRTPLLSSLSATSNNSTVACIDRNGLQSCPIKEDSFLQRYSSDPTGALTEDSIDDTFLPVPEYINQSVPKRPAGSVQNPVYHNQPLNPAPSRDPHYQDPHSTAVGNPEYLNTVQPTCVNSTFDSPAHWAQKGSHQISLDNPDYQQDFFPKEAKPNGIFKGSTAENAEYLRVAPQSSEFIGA
Sequence of Neurogenic locus notch homolog protein 3 (Homo sapiens) (Q9UM47 whole entry, looked up): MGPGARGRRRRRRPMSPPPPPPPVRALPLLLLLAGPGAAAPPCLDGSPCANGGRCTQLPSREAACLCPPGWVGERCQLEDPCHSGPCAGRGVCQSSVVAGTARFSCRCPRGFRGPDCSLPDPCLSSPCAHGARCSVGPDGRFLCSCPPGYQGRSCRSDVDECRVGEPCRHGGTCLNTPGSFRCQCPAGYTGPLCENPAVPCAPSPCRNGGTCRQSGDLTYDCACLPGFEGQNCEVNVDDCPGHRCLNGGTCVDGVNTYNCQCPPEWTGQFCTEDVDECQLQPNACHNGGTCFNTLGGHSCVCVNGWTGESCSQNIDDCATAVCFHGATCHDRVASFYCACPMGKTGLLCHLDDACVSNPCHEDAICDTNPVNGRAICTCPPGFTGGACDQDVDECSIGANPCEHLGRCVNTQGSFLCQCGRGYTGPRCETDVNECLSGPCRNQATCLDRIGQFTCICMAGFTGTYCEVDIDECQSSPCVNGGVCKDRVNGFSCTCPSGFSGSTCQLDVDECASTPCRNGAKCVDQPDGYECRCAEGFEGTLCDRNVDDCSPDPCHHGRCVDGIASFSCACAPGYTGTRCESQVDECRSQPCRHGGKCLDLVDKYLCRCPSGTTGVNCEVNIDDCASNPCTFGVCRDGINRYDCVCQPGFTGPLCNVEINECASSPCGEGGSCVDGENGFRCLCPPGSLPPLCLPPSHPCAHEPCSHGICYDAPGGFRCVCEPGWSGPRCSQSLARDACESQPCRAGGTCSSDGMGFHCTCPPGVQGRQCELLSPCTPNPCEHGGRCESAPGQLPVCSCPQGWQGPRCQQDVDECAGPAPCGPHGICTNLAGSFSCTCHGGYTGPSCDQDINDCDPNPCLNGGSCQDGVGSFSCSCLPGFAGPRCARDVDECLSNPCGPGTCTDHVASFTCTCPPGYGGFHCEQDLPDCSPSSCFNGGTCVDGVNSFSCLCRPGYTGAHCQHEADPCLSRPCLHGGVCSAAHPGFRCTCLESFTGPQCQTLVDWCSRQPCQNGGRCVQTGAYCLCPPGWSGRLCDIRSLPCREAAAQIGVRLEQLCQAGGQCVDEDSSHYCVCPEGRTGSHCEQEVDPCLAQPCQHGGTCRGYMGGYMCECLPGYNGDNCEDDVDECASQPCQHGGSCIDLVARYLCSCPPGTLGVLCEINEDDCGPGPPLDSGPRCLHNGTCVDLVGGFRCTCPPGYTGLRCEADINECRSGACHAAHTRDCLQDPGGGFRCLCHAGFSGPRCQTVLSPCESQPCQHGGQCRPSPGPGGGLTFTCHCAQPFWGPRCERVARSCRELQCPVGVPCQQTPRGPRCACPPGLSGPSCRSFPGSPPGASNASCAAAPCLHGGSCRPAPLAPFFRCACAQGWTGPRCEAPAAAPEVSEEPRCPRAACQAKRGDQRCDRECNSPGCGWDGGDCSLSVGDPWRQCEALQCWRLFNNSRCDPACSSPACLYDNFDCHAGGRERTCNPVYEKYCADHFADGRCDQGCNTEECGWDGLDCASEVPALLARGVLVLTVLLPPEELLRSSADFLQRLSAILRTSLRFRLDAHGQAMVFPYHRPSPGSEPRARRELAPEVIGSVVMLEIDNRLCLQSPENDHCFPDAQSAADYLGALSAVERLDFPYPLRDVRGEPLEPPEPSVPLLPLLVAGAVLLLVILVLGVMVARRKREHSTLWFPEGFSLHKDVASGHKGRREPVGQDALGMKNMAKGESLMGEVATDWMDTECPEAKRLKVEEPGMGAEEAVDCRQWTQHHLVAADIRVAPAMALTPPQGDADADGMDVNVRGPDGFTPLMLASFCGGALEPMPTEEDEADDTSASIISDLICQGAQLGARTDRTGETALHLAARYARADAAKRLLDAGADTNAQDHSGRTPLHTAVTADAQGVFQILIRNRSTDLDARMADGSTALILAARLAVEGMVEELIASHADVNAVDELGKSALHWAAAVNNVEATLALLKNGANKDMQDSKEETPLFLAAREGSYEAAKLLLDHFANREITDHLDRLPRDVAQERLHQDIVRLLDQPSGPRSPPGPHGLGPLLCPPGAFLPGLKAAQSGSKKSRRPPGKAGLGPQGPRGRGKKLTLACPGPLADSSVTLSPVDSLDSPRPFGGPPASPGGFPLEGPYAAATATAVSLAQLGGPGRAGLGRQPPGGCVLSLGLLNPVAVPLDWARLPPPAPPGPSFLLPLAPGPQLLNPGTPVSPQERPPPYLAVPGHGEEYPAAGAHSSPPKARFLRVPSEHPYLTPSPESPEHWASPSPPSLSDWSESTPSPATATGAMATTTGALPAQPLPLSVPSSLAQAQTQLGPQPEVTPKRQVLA
Sequence of Dickkopf-related protein 1 (Homo sapiens) (O94907 whole entry, looked up): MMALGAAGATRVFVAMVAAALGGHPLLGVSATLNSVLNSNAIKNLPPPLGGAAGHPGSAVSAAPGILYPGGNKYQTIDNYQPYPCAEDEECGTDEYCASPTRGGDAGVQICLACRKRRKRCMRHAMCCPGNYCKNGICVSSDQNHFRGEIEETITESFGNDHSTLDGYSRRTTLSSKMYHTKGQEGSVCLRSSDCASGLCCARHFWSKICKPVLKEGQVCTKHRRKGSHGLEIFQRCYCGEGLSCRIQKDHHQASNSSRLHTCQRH
Sequence of Torsin-1A-interacting protein 2 (Homo sapiens) (Q8NFQ8 whole entry, looked up): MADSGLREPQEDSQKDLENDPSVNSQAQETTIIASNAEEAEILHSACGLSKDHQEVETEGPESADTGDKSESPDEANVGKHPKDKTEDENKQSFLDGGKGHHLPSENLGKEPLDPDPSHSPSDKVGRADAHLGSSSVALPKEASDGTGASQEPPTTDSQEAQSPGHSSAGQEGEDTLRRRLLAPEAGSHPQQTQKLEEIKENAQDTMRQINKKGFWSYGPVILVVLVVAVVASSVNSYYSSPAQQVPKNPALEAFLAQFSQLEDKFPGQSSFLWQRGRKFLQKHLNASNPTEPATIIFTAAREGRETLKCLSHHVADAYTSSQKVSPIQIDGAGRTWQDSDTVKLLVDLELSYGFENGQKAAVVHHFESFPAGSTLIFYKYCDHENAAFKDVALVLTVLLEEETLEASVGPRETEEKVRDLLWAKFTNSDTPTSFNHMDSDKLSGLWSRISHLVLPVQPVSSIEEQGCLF
Sequence of Follistatin-related protein 3 (Homo sapiens) (O95633 whole entry, looked up): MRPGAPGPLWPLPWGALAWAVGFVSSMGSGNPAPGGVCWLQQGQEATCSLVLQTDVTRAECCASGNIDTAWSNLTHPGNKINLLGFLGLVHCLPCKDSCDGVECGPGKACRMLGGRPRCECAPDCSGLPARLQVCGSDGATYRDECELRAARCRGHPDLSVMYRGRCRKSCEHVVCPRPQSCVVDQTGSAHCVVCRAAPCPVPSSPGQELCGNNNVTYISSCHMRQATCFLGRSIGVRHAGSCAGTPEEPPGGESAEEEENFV
Sequence of Fibroblast growth factor 10 (Homo sapiens) (O15520 whole entry, looked up): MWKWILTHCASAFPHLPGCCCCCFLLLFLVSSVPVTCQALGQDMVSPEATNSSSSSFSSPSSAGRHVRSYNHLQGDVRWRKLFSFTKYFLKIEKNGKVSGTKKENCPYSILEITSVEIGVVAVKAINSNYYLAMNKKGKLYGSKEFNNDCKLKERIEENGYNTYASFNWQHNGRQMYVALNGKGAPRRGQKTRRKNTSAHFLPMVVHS

For `CO[C@H]1COC(=O)[C@H](C)NC(=O)CC=C[C@@H](C)[C@H](NS(=O)(=O)c2ccc(C)cc2)COC(=O)CC=C[C@@H]1C`, the composite z-score in experiment [1] is 0.0763; in [5], -0.876; in experiment [7], -0.186; in experiment [8], 0.678; in experiment [9], -0.734; in [10] it was -0.119. In addition, the composite z-score was 0.997 in experiment [11]; -0.667 in [12]; -1.28 in experiment [13]; 0.27 in experiment [15]; -0.0078 in experiment [16]; 0.778 in experiment [17]. For the same molecule, the composite z-score stood at 0.956 in experiment [18], 0.979 in [19] and 1.47 in [20]. Besides, the z-score in experiment [2] is -0.733 (inactive); in experiment [3], -0.635 (inactive); in [4], -1.1 (inactive); in experiment [6], 0.119 (inactive); in experiment [14] it was -0.489 (inactive).

On to `CCN1C(C)=C(C(=O)OC)[C@@H](c2ccccc2)N2C(=O)[C@@]3(C(=O)OC)O[C@@]12[C@@H]1C(=O)N(c2ccccc2)C(=O)[C@@H]13`, for which the composite z-score is 1.22 in [1]; 1.2 in experiment [5]; -0.19 in experiment [7]; 1.21 in [8]; 0.983 in experiment [9]; -0.087 in experiment [10]. Further, the composite z-score in [11] was 0.286; in experiment [12], 0.0355; in experiment [13], -0.253; in [15] it was 1; in experiment [16], 0.85; in experiment [17], 0.472. Also, the composite z-score is 1.24 in experiment [18], 0.4 in experiment [19] and -0.545 in experiment [20]. Moreover, the z-score in experiment [2] was -0.806 (inactive); in experiment [3], -1.23 (inactive); in experiment [4], -0.325 (inactive); in [6], -0.0256 (inactive); in experiment [14] it was -1.66 (inactive).

Regarding `Cc1ccc(S[C@]2(C(=O)O)CC(=O)N(Cc3cc(C(F)(F)F)cc(C(F)(F)F)c3)[C@@H]2c2ccc(CO)cc2I)cc1`, the composite z-score in experiment [1] is 1.33; in experiment [5], 1.59; in [7], 0.107; in experiment [8], -1.49; in [9] it was -0.913; in [10] it was -0.264. In addition, the composite z-score in experiment [11] was 1.3; in [12] it was 0.483; in experiment [13], 1.16; in experiment [15] it was -0.458; in experiment [16] it was -1.13; in [17], -1.65. Further, the figures for the composite z-score in [18], in experiment [19] and in [20] were -1.07, -1.38 and 0.645, respectively. Moreover, the z-score in experiment [2] was -0.455 (inactive); in [3], -2.26 (inactive); in experiment [4], 2.31 (inactive); in experiment [6], 0.663 (inactive); in [14], -1.48 (inactive).

As for `CO[C@@H]1COC(=O)CC=C[C@@H](C)[C@H](OC)COC(=O)CC=C[C@H]1C`, the composite z-score was -0.0399 in [1]; -0.266 in experiment [5]; -0.38 in experiment [7]; 1.71 in experiment [8]; -0.801 in experiment [9]; -0.158 in experiment [10]. The composite z-score in [11] was 0.816; in experiment [12] it was -0.628; in [13], -1.4; in [15], 0.262; in [16], 0.103; in [17], 0.346. Also, the composite z-score in experiment [18] worked out at 0.953; in experiment [19], 1.84; in [20] it was 1.8. Moreover, the z-score in experiment [2] was -0.131 (inactive); in experiment [3], -0.761 (inactive); in experiment [4], -0.891 (inactive); in experiment [6] it was 0.162 (inactive); in experiment [14], 0.161 (inactive).

`C=CCC(OC(C)=O)[C@@H]1[C@@H](N(Cc2cc3ccccc3o2)C(=O)c2ccc(C)cc2)c2cc(OCCCO)ccc2N1C(=O)c1ccc2ccccc2n1` (stereo not given in full): the composite z-score was 0.207 in experiment [1]; 0.285 in experiment [5]; -0.168 in experiment [7]; 0.11 in experiment [8]; 0.197 in [9]; -0.129 in experiment [10]. Also, the composite z-score in experiment [11] is -0.222; in [12], 0.164; in experiment [13] it was 0.504; in experiment [15], -0.146; in experiment [16], -0.216; in [17], 0.311. In addition, the values for the composite z-score in experiment [18], in experiment [19] and in experiment [20] were 0.0952, -0.0273 and 1.51, respectively. The z-score in [2] was -0.0537 (inactive); in [3], -0.518 (inactive); in [4], -0.391 (inactive); in experiment [6], 2.74 (inactive); in experiment [14], -0.178 (inactive).
